Laboratory results reported in PubChem BioAssay (NCI).
The panel holds about 83,000 compounds, 20% with a hit somewhere; the sample as a whole holds those more often.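 Growth was measured after 48 h exposure to one concentration of compound in 96-well plates. Values under 10 count as active.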 Calls of active or inactive are those of the source.

Experiments:
Test in all cases: NCI-60 one-dose screen, 48 h (100 = growth as untreated, 0 = no growth, -100 = all killed)
Conditions in all cases: 10 µM unless noted
NCI-H23 lung = system: NCI-H23 lung
NCI-H226 lung = system: NCI-H226 lung
NCI-H322M lung = system: NCI-H322M lung
HOP-62 NSCLC = system: HOP-62 NSCLC
NCI-H460 lung = system: NCI-H460 lung
NCI-H522 lung = system: NCI-H522 lung
A549/ATCC NSCLC = system: A549/ATCC NSCLC
786-0 renal = system: 786-0 renal
COLO 205 colon = system: COLO 205 colon
DU-145 prostate = system: DU-145 prostate
MALME-3M melanoma = system: MALME-3M melanoma
MDA-MB-231 breast = system: MDA-MB-231 breast
RXF 393 renal = system: RXF 393 renal
SF-268 CNS = system: SF-268 CNS
SF-295 CNS = system: SF-295 CNS
SF-539 CNS = system: SF-539 CNS
UACC-257 melanoma = system: UACC-257 melanoma
M14 melanoma = system: M14 melanoma
K-562 leukemia = system: K-562 leukemia

Measured: growth

CCCCCCCCCCCCNC(=O)N[C@H](C(=O)N[C@H]1/C=C/CCNC(=O)/C=C/[C@H](C)NC1=O)C(C)C
inactive: A549/ATCC NSCLC 10.5% | UACC-257 melanoma 49.9%
active: NCI-H23 lung -42.8% | NCI-H226 lung -87% | NCI-H322M lung 3.54% | HOP-62 NSCLC -65.1% | NCI-H460 lung 2.24% | NCI-H522 lung -21.7% | 786-0 renal -37.7% | COLO 205 colon -51.3% | DU-145 prostate 6.45% | MALME-3M melanoma -1.82% | MDA-MB-231 breast -44.7% | RXF 393 renal -98.8% | SF-268 CNS -44.9% | SF-295 CNS -37.4% | SF-539 CNS -49.4% | M14 melanoma -82%

O=S1(=O)NCCN1CCNc1nccc(-c2c(-c3cccc(O)c3)nc3sccn23)n1
inactive: NCI-H23 lung 104% | NCI-H226 lung 105% | NCI-H322M lung 115% | HOP-62 NSCLC 115% | NCI-H460 lung 107% | NCI-H522 lung 87.2% | A549/ATCC NSCLC 106% | 786-0 renal 126% | COLO 205 colon 42.4% | DU-145 prostate 106% | MDA-MB-231 breast 86.8% | RXF 393 renal 111% | SF-268 CNS 116% | SF-295 CNS 93.2% | SF-539 CNS 109% | UACC-257 melanoma 59.7% | M14 melanoma 20.8%
active: MALME-3M melanoma 4.99%

COc1ccc(/C=C/c2nc3ccccc3c(=O)n2-c2ccc(C#Cc3ccc(C(C)(C)C)cc3)cc2C)c(OC)c1
inactive: NCI-H23 lung 94% | NCI-H226 lung 87.3% | NCI-H322M lung 101% | HOP-62 NSCLC 112% | NCI-H460 lung 85% | NCI-H522 lung 70.2% | A549/ATCC NSCLC 91.2% | 786-0 renal 101% | COLO 205 colon 97.9% | DU-145 prostate 109% | K-562 leukemia 63.9% | MALME-3M melanoma 94.8% | MDA-MB-231 breast 89.5% | RXF 393 renal 113% | SF-268 CNS 96.9% | SF-295 CNS 101% | SF-539 CNS 97.1% | UACC-257 melanoma 72.8% | M14 melanoma 96.8%

COc1ccc2c(c1)OC1=C(C(=O)OC1)C2c1cc(OC)c2c(c1)OCCO2 (configuration not stated)
active: NCI-H226 lung -13.6% | NCI-H460 lung 6.93% | NCI-H522 lung -10.7% | COLO 205 colon -69.6% | DU-145 prostate -13.7% | SF-295 CNS 7.02% | SF-539 CNS 3.93% | M14 melanoma 4.69%
inactive: NCI-H23 lung 16.2% | NCI-H322M lung 44.3% | HOP-62 NSCLC 24.1% | A549/ATCC NSCLC 18% | 786-0 renal 21.4% | MALME-3M melanoma 62.9% | MDA-MB-231 breast 25% | RXF 393 renal 37.7% | SF-268 CNS 29.5% | UACC-257 melanoma 61%

CCOC(=O)C1=C(C(=O)OCC)N(c2cc(OC)c(OC)c(OC)c2)C(N)=C(C#N)C1c1cc(=O)[nH]c2ccccc12 (configuration not stated)
inactive: NCI-H23 lung 104% | NCI-H226 lung 96.7% | NCI-H322M lung 97.3% | HOP-62 NSCLC 92.4% | NCI-H460 lung 105% | NCI-H522 lung 90.2% | A549/ATCC NSCLC 105% | 786-0 renal 101% | COLO 205 colon 111% | DU-145 prostate 104% | MALME-3M melanoma 104% | MDA-MB-231 breast 87.8% | RXF 393 renal 99.5% | SF-268 CNS 91.1% | SF-295 CNS 94.3% | SF-539 CNS 87.7% | UACC-257 melanoma 101% | M14 melanoma 105%

COc1cc(NC(=O)CSc2nc3ccc(Cl)cc3c(=O)n2Cc2ccccc2)cc(OC)c1OC
active: SF-539 CNS -6.78%
inactive: NCI-H23 lung 76.8% | NCI-H226 lung 46.4% | NCI-H322M lung 82.3% | HOP-62 NSCLC 91.3% | NCI-H460 lung 64.7% | NCI-H522 lung 57.7% | A549/ATCC NSCLC 67.3% | 786-0 renal 58.5% | COLO 205 colon 83.2% | DU-145 prostate 72% | MALME-3M melanoma 61.2% | MDA-MB-231 breast 44.6% | RXF 393 renal 30.7% | SF-268 CNS 59.3% | SF-295 CNS 84.1% | UACC-257 melanoma 70%

O=C(CCl)Nc1ccc2c(c1)C(=O)c1ccccc1C2=O
inactive: NCI-H322M lung 83.5% | HOP-62 NSCLC 19.9% | A549/ATCC NSCLC 75.7% | RXF 393 renal 39.8% | SF-295 CNS 69.9% | UACC-257 melanoma 36.2%
active: NCI-H23 lung -21.2% | NCI-H226 lung -22.6% | NCI-H460 lung 3.8% | NCI-H522 lung -68.2% | 786-0 renal -72.3% | COLO 205 colon -50.7% | DU-145 prostate 3.17% | K-562 leukemia -8.49% | MALME-3M melanoma -62.5% | MDA-MB-231 breast -5.91% | SF-268 CNS -20.3% | SF-539 CNS -10.5% | M14 melanoma -31.6%

CC(=O)Nc1ccc(/C=N/N2CCCCCC2)cc1
inactive: NCI-H23 lung 103% | NCI-H226 lung 92% | NCI-H322M lung 101% | HOP-62 NSCLC 95.2% | NCI-H460 lung 106% | NCI-H522 lung 103% | A549/ATCC NSCLC 94.3% | 786-0 renal 90.9% | COLO 205 colon 110% | DU-145 prostate 102% | MALME-3M melanoma 99.7% | MDA-MB-231 breast 74.7% | RXF 393 renal 105% | SF-268 CNS 99.4% | SF-295 CNS 94.3% | SF-539 CNS 83.6% | UACC-257 melanoma 114% | M14 melanoma 106%

Nc1c(Br)cc2c(c1Br)Cc1cc(Cl)ccc1-2
inactive: NCI-H23 lung 89.2% | NCI-H226 lung 78.6% | NCI-H322M lung 89.2% | HOP-62 NSCLC 83.4% | NCI-H460 lung 99.7% | NCI-H522 lung 102% | A549/ATCC NSCLC 95.8% | 786-0 renal 108% | COLO 205 colon 106% | DU-145 prostate 112% | MALME-3M melanoma 109% | MDA-MB-231 breast 70% | RXF 393 renal 106% | SF-268 CNS 107% | SF-295 CNS 87.8% | SF-539 CNS 89.5% | UACC-257 melanoma 111%
